Ten molecules from PubChem BioAssay can be followed below.

Assay [1] can be described thus: inhibitors of TNFa-induced NFkB p65 translocation, primary screen, imaging, HUVEC, MLSMR starter and 10KST1 sets (AID 438;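 active = inhibition above 20% together with a positive visual image hit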;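 also: compound added about 3h40 before a 20 min TNFalpha stimulation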;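 as to inhibition: signal is the nuclear over cytoplasmic p65 intensity ratio per well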). As to conditions: HUVEC TNFa-induced p65 nuclear translocation; cell count: measured here: nuclei count (cytotoxicity indicator), at 2.08 µM; inhibition: at 2 µM, stronger effect = higher value, 0% TNFa-plus-vehicle, 100% no-TNFa wells.
A short description of assay [2]: reduction of polyQ htt aggregates in cells – imaging, exon1htt(103Q)mCFP cells, high-content imaging, primary screen (AID 483;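 active = visual image review flags a hit and inhibition of aggregation exceeds 20%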;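 also: compound exposure lasted 3 days before fixation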;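 as to nuclei count: percent of the per-plate median nuclei count of sample wells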). The conditions noted are these: exon1htt(103Q)mCFP cell line, aggregate imaging, at 2 µM; inhibition of aggregation: stronger effect = higher value; nuclei count: measured here: cell count, toxicity.
Assay [3] can be described thus: endothelial E-selectin expression blockers – imaging, HUVEC, immunofluorescence, MLSMR starter and 10KST1 sets, primary screen (AID 487).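 As to inhibition: signal is fraction of cell area covered by stained E-selectin grains.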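 As to nuclei count: 100% = median nuclei count of all wells on the same plate.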 As to conditions: HUVEC TNFalpha-induced E-selectin immunofluorescence imaging, at 2 µM; inhibition: stronger effect = higher value; nuclei count: measured here: cell number, toxicity.
Assay [4] can be described thus: Primary imaging screen for DUSP6 inhibitors that restore phospho-Erk in transfected HeLa cells, chemical complementation (AID 609;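 active = compounds giving at least 50% inhibition in the cell-based MKP-3 phosphatase rescue imaging test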;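 as to inhibition: phospho-Erk level distribution per well compared with pooled transfected vehicle control wells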). As to conditions: HeLa MKP-3 transfected, phospho-Erk imaging KS statistic, at 10 µM, cells stimulated with TPA for 15 min.
Assay [5] concerns the target Dual specificity protein phosphatase 6 (Homo sapiens) (UniProt Q16828). Described as above. The conditions noted are these: HeLa MKP-3 transfected, phospho-Erk imaging KS statistic; at 10 µM; stronger effect = higher value; cells stimulated with TPA for 15 min.
Assay [6] addresses Voltage-gated potassium channel subunit beta-2 (Rattus norvegicus) (UniProt P62483). Put plainly: inhibitors of rat Kvbeta2 reductase activity – biochemical, NADPH fluorescence, primary screen (AID 622;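 active = fluorescence slope higher than the sample average by over 3 SD, cut at about -0.22 in these data, passing the limit was not always enough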;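 also: slope of raw intensity against log time taken from 70 to 1610 s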). The conditions noted are these: recombinant KvBeta, 4-cyanobenzaldehyde reduction, at 10 µM, stronger effect = higher value.
For assay [7] the target is unchanged. Put plainly: enhancers of rat Kvbeta2 NADPH turnover – biochemical, NADPH fluorescence, primary screen (AID 623;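 active = NADPH fluorescence slope more negative than the mean of all samples by about 3 SD, 99.7% confidence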;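 also: fluorescence intensity change per second fitted from 20 to 320 s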). As to conditions: Recombinant KvBeta, NADPH fluorescence decrease slope, 10 min; at 10 µM; stronger effect = lower value.
Assay [8] deals with Muscarinic acetylcholine receptor M4 (Homo sapiens) (UniProt P08173). Put plainly: M4-linked GIRK flux change, two-sided – cell-based, HEK293 M4/GIRK, thallium flux, BTC-AM, M4 allosteric agonist project, primary screen (AID 625;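 active = fluorescence slope after compound addition differing from the mean of all tested samples at 99.7% confidence, mostly higher but some lower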;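 also: thallium influx through GIRK channels coupled to M4 in HEK293 cells with BTC-AM dye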). The conditions noted are these: at 10 µM, actives lie on both sides.
The nature of assay [9]: inhibitors of larval lipid processing in zebrafish, primary screen, whole organism, PED6 fluorescence, gall bladder and intestine (AID 686;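 active = a full or partial loss of lipid-probe fluorescence in the fish gall bladder, intestine or both, judged by eye; inactive = no fluorescence loss, or compound toxic to the fish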;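 also: larvae 5 to 7 days old with five fish per well; signal comes from phospholipase A2 cleavage of quenched PED6 carried via bile; overnight exposure to compound and PED6 before scoring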). The conditions noted are these: Zebrafish larvae PED6 lipid processing, fluorescence scoring; screened at 20 µM (by protocol).
Assay [10] can be described thus: loss of swimming-algae plug formation – whole organism, Chlamydomonas reinhardtii, WT vs cilia-less mutant, absorbance, 96-well, primary screen (AID 463189;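 active = inhibition at or above 50% relative to wild type and mutant plate controls; inactive = inhibition below 50%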;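 also: 0% = wild type cc124 cells in DMSO and 100% = ciliumless bld1 mutant cells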). As to conditions: Chlamydomonas reinhardtii gravitaxis, OD600 absorbance, 2 days; at 10 µM; stronger effect = higher value.
Assay [11] in a line: blockers of RIG-like receptor reporter activation – cell-based, Sendai virus stimulus, luciferase, 10K MLSCN set, TLR/RLR signaling modifier project, primary screen (AID 602276;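 active = inhibition at or above 50% at 10 µM; inactive = inhibition below 50%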;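 also: firefly luciferase from ISG56 promoter only with Renilla not read in this screen; 0% = Sendai virus plus DMSO and 100% = medium plus DMSO without virus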). The conditions noted are these: HEK293 RL24 IRF3 luciferase reporter, at 10 µM, stronger effect = higher value.
The nature of assay [12]: TLR3 IRF3 reporter activation blockers – cell-based, poly I:C stimulus, luciferase, 10K MLSCN set, primary screen (AID 602277;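 active = inhibition of the reporter signal at or above 50%; inactive = inhibition below 50%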). The conditions noted are these: HEK293-TLR3 RL24 IRF3 luciferase reporter, at 10 µM, stronger effect = higher value. For orientation: In a reporter assay the amount or activity of a reporter protein is the signal.
The mark [13] stands for this setting: measured here: cell density z-score.
Setting [14] is: measured here: nuclear c-Myc green intensity z-score.
Where [15] appears, read: measured here: nuclear pErk red intensity z-score, stronger effect = higher value.

Molecules are shown by their SMILES. Calls of active or inactive are those of the source.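 The calls were made as follows, unless noted: active = visually confirmed hit in the image check and inhibition above 20%; inconclusive = visually confirmed hit but inhibition not above 20%; inactive = no visual hit in the image check.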

Muscarinic acetylcholine receptor M4 (Homo sapiens), sequence (P08173 whole entry, looked up): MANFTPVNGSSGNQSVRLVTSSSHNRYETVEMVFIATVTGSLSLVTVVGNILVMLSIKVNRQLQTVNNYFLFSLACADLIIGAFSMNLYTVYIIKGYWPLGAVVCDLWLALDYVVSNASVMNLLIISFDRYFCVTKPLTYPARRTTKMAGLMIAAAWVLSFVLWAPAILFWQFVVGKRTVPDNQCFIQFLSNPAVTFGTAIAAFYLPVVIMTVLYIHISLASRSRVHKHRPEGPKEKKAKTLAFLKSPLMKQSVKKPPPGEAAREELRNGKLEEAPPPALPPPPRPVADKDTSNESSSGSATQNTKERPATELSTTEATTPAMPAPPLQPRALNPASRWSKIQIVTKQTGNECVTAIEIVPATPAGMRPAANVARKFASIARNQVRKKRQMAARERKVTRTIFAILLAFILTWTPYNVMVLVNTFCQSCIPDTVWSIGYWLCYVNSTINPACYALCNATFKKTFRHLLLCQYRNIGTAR
Dual specificity protein phosphatase 6 (Homo sapiens), sequence (Q16828 whole entry, looked up): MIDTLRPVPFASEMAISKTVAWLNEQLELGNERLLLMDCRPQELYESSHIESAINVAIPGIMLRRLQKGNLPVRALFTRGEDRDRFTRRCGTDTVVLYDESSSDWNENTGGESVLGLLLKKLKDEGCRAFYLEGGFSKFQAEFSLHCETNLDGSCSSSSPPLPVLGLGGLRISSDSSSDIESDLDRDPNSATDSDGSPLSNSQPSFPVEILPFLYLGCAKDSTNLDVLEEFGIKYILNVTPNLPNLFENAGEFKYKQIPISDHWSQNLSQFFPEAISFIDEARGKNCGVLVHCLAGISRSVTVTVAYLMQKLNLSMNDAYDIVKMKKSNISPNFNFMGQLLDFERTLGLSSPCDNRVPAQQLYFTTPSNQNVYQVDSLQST
Voltage-gated potassium channel subunit beta-2 (Rattus norvegicus), sequence (P62483 whole entry, looked up): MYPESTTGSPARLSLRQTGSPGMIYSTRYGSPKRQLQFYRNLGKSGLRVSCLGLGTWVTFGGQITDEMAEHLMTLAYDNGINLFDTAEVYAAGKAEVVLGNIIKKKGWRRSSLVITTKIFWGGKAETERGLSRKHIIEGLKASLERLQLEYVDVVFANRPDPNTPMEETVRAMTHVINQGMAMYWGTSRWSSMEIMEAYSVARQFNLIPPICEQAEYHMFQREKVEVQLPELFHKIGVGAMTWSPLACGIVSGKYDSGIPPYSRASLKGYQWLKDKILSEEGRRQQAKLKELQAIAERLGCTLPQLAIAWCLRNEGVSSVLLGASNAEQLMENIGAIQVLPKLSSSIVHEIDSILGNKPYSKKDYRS

For orientation: inhibition means the drop in the measured response relative to a control, in per cent. In the case of `CCCCOc1ccccc1C(=O)NCCCC(=O)O`, the cell count in [1] was 531. Besides, the inhibition in assay [1] was -3.8% (inactive); in assay [3], -66.7% (inactive); in assay [5], -6.59% (inactive); in assay [10] it was 20.4% (inactive); in assay [11], 12.9% (inactive); in assay [12], 17.2% (inactive). Further, the inhibition of aggregation in assay [2] is -44.1% (inactive). Also, the values for the nuclei count in assay [2] and in assay [3] were 119% and 134%, respectively. Further, the z-score in assay [4] (setting [13]) was -0.714; in assay [4] (setting [14]) it was 1.18; in assay [4] (setting [15]) it was 1.54. The fluorescence slope in assay [6] is -0.439 (inactive); in assay [8] it was 0.00573 (inactive). Besides, the NADPH fluorescence slope in assay [7] was -0.000111 (inactive). Further, in [9], the outcome was “active; weak signal in gallbladder and intestine”.
In the case of `O=C(Nc1ccccn1)NC(C(F)(F)F)C(F)(F)F`, the cell count in assay [1] is 669. Also, the inhibition is -2.9% (inactive) in assay [1]; -56% (inactive) in [3]; 9.91% (inactive) in [5]; 12.6% (inactive) in assay [10]; 0.13% (inactive) in [11]; 5.13% (inactive) in assay [12]. Besides, in assay [2], the inhibition of aggregation was -15.1% (inactive). Moreover, the nuclei count in assay [2] is 118%; in assay [3], 139%. The z-score in assay [4] (setting [13]) worked out at 0.555; in assay [4] (setting [14]), 0.584; in assay [4] (setting [15]), 0.451. In addition, the fluorescence slope is -0.472 (inactive) in [6] and 0.00603 (inactive) in [8]. Besides, the NADPH fluorescence slope in [7] is -0.000163 (inactive). For the same molecule, the call in [9] was inactive.
As for `CN(C)/C=C1\N=C(c2ccc(Cl)cc2Cl)OC1=O`, the cell count in assay [1] was 698. Besides, the inhibition was -4.8% (inactive) in assay [1]; -31.3% (inactive) in assay [3]; 13.2% (inactive) in assay [5]; 40.7% (inactive) in assay [10]; -61.9% (inactive) in [11]; -177% (inactive) in assay [12]. Moreover, the inhibition of aggregation in assay [2] was 8.1% (inactive). Besides, the nuclei count turned out to be 71.7% in assay [2] and 120% in assay [3]. The z-score was -1.76 in assay [4] (setting [13]), 2.52 in [4] (setting [14]) and -0.794 in assay [4] (setting [15]). In addition, the fluorescence slope in assay [6] is -0.335 (inactive); in assay [8], 0.00537 (inactive). Also, the NADPH fluorescence slope in assay [7] is -4e-05 (inactive). Moreover, the outcome in assay [9] was inactive.
Take `COc1ccccc1Nc1ncnc2c1cnn2-c1cccc(C)c1`: in assay [1], the cell count was determined as 398. The inhibition in [1] is -11% (inactive); in assay [3], -38.9% (inactive); in [5], -2.59% (inactive); in [10], 4.11% (inactive); in assay [11], -27.1% (inactive); in assay [12] it was -52.1% (inactive). The inhibition of aggregation in [2] is 23.4% (inactive). Moreover, the nuclei count in [2] was 92.4%; in assay [3] it was 133%. For the same molecule, the z-score was -0.0649 in assay [4] (setting [13]), -0.454 in assay [4] (setting [14]) and 0.131 in assay [4] (setting [15]). Also, the fluorescence slope in [6] was -0.356 (inactive); in assay [8], 0.00739 (inactive). Further, the NADPH fluorescence slope in assay [7] is -3.8e-05 (inactive). The molecule was called inactive in assay [9].
On to `CCOC(=O)c1ccc2nc(NC(NC(C)=O)(C(=O)OC)C(F)(F)F)sc2c1` (stereo not given), for which the cell count in [1] came to 520. In addition, the inhibition in [1] is -8.2% (inactive); in assay [3], -23.9% (inactive); in [5], 9.42% (inactive); in assay [10], -10.3% (inactive); in assay [11], 133% (active); in assay [12], 99% (active). The inhibition of aggregation in assay [2] was -4% (inactive). The nuclei count in [2] amounted to 93.1%; in assay [3] it was 130%. Besides, the z-score in assay [4] (setting [13]) is 1.37; in assay [4] (setting [14]), -0.549; in assay [4] (setting [15]) it was -0.534. For the same molecule, the fluorescence slope in [6] is -0.458 (inactive); in assay [8], 0.00434 (inactive). Besides, in assay [7], the NADPH fluorescence slope is -9.4e-05 (inactive). Further, the molecule was called inactive in assay [9].
For `COc1ccc2c(c1)C1(C)CC(C)(C)N2C(=O)N1c1ccccc1` (stereo not given), the cell count in assay [1] is 585. The inhibition in assay [1] is -8.2% (inactive); in [3], -32.4% (inactive); in assay [5] it was -3.95% (inactive); in assay [10] it was 4.76% (inactive); in assay [11] it was 12% (inactive); in assay [12] it was 23.1% (inactive). Moreover, the inhibition of aggregation in assay [2] was -18.9% (inactive). The figures for the nuclei count in [2] and in assay [3] were 111% and 110%, respectively. For the same molecule, the z-score was 0.165 in assay [4] (setting [13]), -1.42 in assay [4] (setting [14]) and -0.582 in [4] (setting [15]). The results for the fluorescence slope in assay [6] and in [8] were -0.461 (inactive) and 0.0047 (inactive), respectively. The NADPH fluorescence slope in [7] was -4.8e-05 (inactive). For the same molecule, the molecule was called inactive in assay [9].
As to `CCCCCn1c2nc3ccccc3nc2c2c(=O)n(CC(C)C)cnc21`, the cell count in [1] was determined as 641. In addition, the inhibition was -4.1% (inactive) in assay [1]; -73.9% (inactive) in [3]; 15% (inactive) in assay [5]; 16.4% (inactive) in assay [10]; 19.4% (inactive) in assay [11]; 19.9% (inactive) in assay [12]. Besides, the inhibition of aggregation in assay [2] is 14.3% (inactive). Moreover, the nuclei count was determined as 105% in assay [2] and 130% in [3]. In addition, the z-score in assay [4] (setting [13]) was -0.357; in assay [4] (setting [14]), 2.75; in assay [4] (setting [15]), 1.53. Moreover, the fluorescence slope in assay [6] was -0.429 (inactive); in assay [8] it was 0.00475 (inactive). Besides, the NADPH fluorescence slope in [7] was -4.4e-05 (inactive). Moreover, the outcome in [9] was inactive.
Regarding `COCc1cc(=O)[nH]c(Nc2nc3ccccc3o2)n1`, the cell count in assay [1] stood at 597. In addition, the inhibition in [1] is -4.5% (inactive); in assay [3] it was -16% (inactive); in [5] it was -2.09% (inactive); in assay [10], 4.61% (inactive); in assay [11], -29.5% (inactive); in [12], -80.2% (inactive). Moreover, the inhibition of aggregation in assay [2] was 5.2% (inactive). Also, the results for the nuclei count in assay [2] and in [3] were 87.4% and 95.2%, respectively. Moreover, the z-score is 0.0739 in [4] (setting [13]), -1.45 in [4] (setting [14]) and -0.93 in [4] (setting [15]). Also, the results for the fluorescence slope in assay [6] and in assay [8] were -0.469 (inactive) and 0.00519 (inactive), respectively. The NADPH fluorescence slope in [7] was -5.1e-05 (inactive). Besides, the molecule was classed as inactive in assay [9].
For the molecule `Cc1nn(-c2ccccc2)c2c1C(=O)NC(=O)C(C)(C)C2`, the cell count in [1] worked out at 526. The inhibition was 2.2% (inactive) in [1]; -24.8% (inactive) in assay [3]; -5.81% (inactive) in [5]; -12.8% (inactive) in assay [10]; 14.6% (inactive) in [11]; 18.9% (inactive) in assay [12]. The inhibition of aggregation in assay [2] is 9.8% (inactive). The nuclei count stood at 105% in assay [2] and 120% in [3]. Also, the z-score in assay [4] (setting [13]) is 0.866; in assay [4] (setting [14]) it was 1.24; in [4] (setting [15]), 0.796. Moreover, the fluorescence slope in assay [6] was -0.52 (inactive); in [8], 0.00545 (inactive). Besides, the NADPH fluorescence slope in assay [7] was 4.3e-05 (inactive). Moreover, the molecule was classed as inactive in assay [9].
For `COC(=O)CNC(=O)c1c(C)cc(=O)oc1C`, the cell count in assay [1] was 481. For the same molecule, the inhibition in assay [1] was 1.6% (inactive); in assay [3], -34.9% (inactive); in assay [5], 19.4% (inactive); in assay [10] it was 28.5% (inactive); in [11] it was 5.18% (inactive); in assay [12], 12% (inactive). In addition, in assay [2], the inhibition of aggregation was 1.6% (inactive). The nuclei count is 110% in assay [2] and 115% in assay [3]. The z-score in assay [4] (setting [13]) is 0.439; in [4] (setting [14]) it was -0.128; in assay [4] (setting [15]), -1.37. Besides, the results for the fluorescence slope in assay [6] and in assay [8] were -0.336 (inactive) and 0.00527 (inactive), respectively. Moreover, in assay [7], the NADPH fluorescence slope is -2.8e-05 (inactive). In addition, in assay [9], the outcome was inactive.
